According to PubChem BioAssay (NCI):
Compounds without any hit were thinned out: in the full panel of roughly 83,000, 20% have a hit.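 96-well plates, one dose, 48 hours. Percent growth reported; active if below 10.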 A number with no mark means an inactive call. Active and inactive are the calls of the source.

Assays:
Assay in all cases: NCI-60 one-dose screen, 48 h (100 = growth as untreated, 0 = no growth, -100 = all killed)
Settings in all cases: 10 µM unless noted
SR leukemia = test system: SR leukemia
RPMI-8226 leukemia = test system: RPMI-8226 leukemia
OVCAR-8 ovarian = test system: OVCAR-8 ovarian
SK-OV-3 ovarian = test system: SK-OV-3 ovarian
IGROV1 ovarian = test system: IGROV1 ovarian
OVCAR-3 ovarian = test system: OVCAR-3 ovarian
HS 578T breast = test system: HS 578T breast
NCI/ADR-RES ovarian = test system: NCI/ADR-RES ovarian
T-47D breast = test system: T-47D breast
BT-549 breast = test system: BT-549 breast
MDA-MB-435 melanoma = test system: MDA-MB-435 melanoma
SW-620 colon = test system: SW-620 colon
MCF7 breast = test system: MCF7 breast
HCT-116 colon = test system: HCT-116 colon
HCC-2998 colon = test system: HCC-2998 colon
KM12 colon = test system: KM12 colon
OVCAR-4 ovarian = test system: OVCAR-4 ovarian
OVCAR-5 ovarian = test system: OVCAR-5 ovarian

| Structure (SMILES) | growth (SR leukemia) | growth (RPMI-8226 leukemia) | growth (OVCAR-8 ovarian) | growth (SK-OV-3 ovarian) [%] | growth (IGROV1 ovarian) | growth (OVCAR-3 ovarian) | growth (HS 578T breast) | growth (NCI/ADR-RES ovarian) | growth (T-47D breast) | growth (BT-549 breast) | growth (MDA-MB-435 melanoma) [%] | growth (SW-620 colon) | growth (MCF7 breast) | growth (HCT-116 colon) | growth (HCC-2998 colon) | growth (KM12 colon) | growth (OVCAR-4 ovarian) [%] | growth (OVCAR-5 ovarian) [%] |
| --- | --- | --- | --- | --- | --- | --- | --- | --- | --- | --- | --- | --- | --- | --- | --- | --- | --- | --- |
| CC/C=C\C[C@H](O)C/C=C1/C(=O)C=C[C@@H]1C/C=C\CCCC(=O)NC | -27% (active) | -3.18% (active) | 11.1% | 11.4 | 7.71% (active) | 4.67% (active) | 47.7% | 6.92% (active) | -0.635% (active) | -4.05% (active) | 15.2 | 7.47% (active) | 8.89% (active) | -65% (active) | -90.7% (active) | -44.3% (active) |  |  |
| CC(C)[C@H]1COC(=O)N1[C@@H]1C(=O)N([C@@H](CCC(=O)N2CCN(C3CCCC3)CC2)C(=O)N[C@@H]2CCCc3ccccc32)[C@@H]1/C=C/c1cccc(Br)c1 | -18.9% (active) | 14.6% | 62.1% | 52.7 | 32% | 45.1% | 51.9% | 53% | 39.9% | 27.6% | 30.2 | 45.2% | 23% |  | 30.8% | 35.6% | 53.9 |  |
| CCOC(=O)CC(C)=N | 120% | 113% |  | 111 | 132% | 112% | 107% | 112% | 109% | 103% | 113 | 101% | 95.6% | 102% | 117% | 120% | 100 | 107 |
| COc1ccc(/C=c2/c(=O)[nH]c3nc4sc(C)c(C)c4c(=O)n23)cc1 | 53.9% | 82.9% |  | 102 | 97.8% | 101% | 99.6% | 79.3% | 92.7% | 85.1% | 86.8 | 107% | 93.6% | 93.1% | 113% | 99.2% | 81.8 | 105 |
| CC[C@H](CO)Nc1nc(NCc2ccccc2)n2ncc(C(C)C)c2n1 | -44.9% (active) | -40.6% (active) | 28.6% | 51.5 | 14.5% | 5.88% (active) | 7.24% (active) | 19.5% | 28.3% | -28.1% (active) |  | 1.96% (active) | 2.6% (active) | 13.7% | -27.9% (active) | 1.41% (active) | 11.8 |  |
| O=S(=O)(NCCCNc1cc(-c2cn(-c3ccccc3)nc2-c2cccc(O)c2)ccn1)c1ccccc1 | 35.5% | 32.1% | 46.1% | 66.4 | 59.2% | 58.9% | 46.9% | 51.3% | 18.4% | 44.1% |  | 25.5% | 31.6% | 40% | 22.1% | 30.1% | 59.8 |  |
| COc1cc(-c2cc(-c3nc4ccc(Cl)cc4[nH]3)[nH]n2)cc(OC)c1OC | 41.9% | 9.58% (active) | 3.73% (active) | 61.7 | 44.3% | 57.8% | 84.2% | 20% | 0.183% (active) | 22.4% | 39.5 | 78.7% | 47% | 49.4% |  | 47% | 32.2 |  |
| CC1(C)OCC2OC3(C(=O)O)OC(C)(C)OC3C2O1 (centres undefined) | 101% | 117% |  | 101 | 106% | 99.2% | 102% | 107% | 95.4% | 105% | 104 | 109% | 112% | 106% | 102% | 100% | 118 | 106 |
| O=c1c2cccc3c(Nc4c(F)cccc4F)ccc(c32)c2nc3ccccc3n12 | 21.5% | 75.4% | 92.9% | 89.1 | 53.4% | 91.5% | 110% | 95.4% | 52.7% | 98.7% |  | 102% | 20.4% | 98.4% | 72.7% | 78.9% | 82.9 |  |
| COC1C/C(=N\O)C2OC(c3ccccc3)OCC2O1 (centres undefined) | 109% | 104% |  | 100 | 109% | 110% | 106% | 103% | 103% | 105% | 102 | 105% | 102% | 97.9% | 110% | 121% | 104 | 109 |
| C/C=C/C(N)=O | 92% | 109% |  | 110 | 106% | 99% | 99.9% | 106% | 115% | 99.7% | 96.4 | 96.8% | 92.1% | 98.4% | 109% | 103% | 107 | 100 |
| ClC1=C2NC=NC2n2c(nnc2-c2ccc(Cl)cc2)N1 (centres undefined) | 91.9% | 89.2% | 96.9% | 105 | 119% | 120% | 112% | 108% | 90.8% | 101% | 99.9 | 115% | 85.6% |  | 102% | 99.6% | 116 |  |
| Nc1cccc(NC(=O)C(=O)Nc2cccc(N)c2)c1 | 115% | 88.1% |  | 117 | 75.7% | 101% | 89.8% | 93.1% | 105% | 127% | 102 | 95.5% | 100% | 80.2% | 105% | 98.7% | 126 | 94.5 |
| O=C(CN1CCN(c2cc3c(cc2F)c(=O)c(C(=O)O)cn3C2CC2)CC1)Nc1nc(-c2ccccc2)cs1 | 90.5% | 66.3% |  | 93.9 | 84.7% | 90.3% | 60.5% | 92.7% | 72.8% | 73.7% | 86.6 | 91.7% | 86.8% | 81.2% | 92.6% | 89.6% | 97.5 | 97.7 |
| Cc1sc2nc3[nH]/c(=C\c4ccc(Cl)cc4)c(=O)n3c(=O)c2c1C | 86.6% | 97.1% | 103% | 105 | 107% | 107% | 111% | 107% | 103% | 105% |  | 102% | 100% | 102% | 107% | 108% | 105 |  |
| CNC(=S)N/N=C/CSC/C=N/NC(=S)NC | 6.29% (active) | 63.7% |  | 80.5 | 9.24% (active) | 32.3% | 107% | 97.9% | 33.2% | 96.8% | 81.7 | 64.5% | 3.33% (active) | 63.3% | 97.6% | 75.9% | 76.1 | 89.8 |
